In PubChem BioAssay (Tox21):
Results filed as inconclusive are left out. Calls of active or inactive are those of the source. Unless noted, calls come from the whole dose curve; as a rule, active = well fitted curve in the direction sought with a large enough effect in the repeat runs; inconclusive = weak or mixed curves; inactive = no such curve, though single readings can be large; an effect the other way counts as inactive or inconclusive.

Assays:
[1] = qHTS assay to test for compound auto fluorescence at 535 nm (green) in HEK293 cells (AID 720680)
[2] = qHTS assay to test for compound auto fluorescence at 535 nm (green) in HEK293 cell free culture (AID 720682)
Method in brief: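 Green-label autofluorescence (485 nm excitation, 535 nm emission) measured on compound added to cell-free culture medium (DMEM, 10% FBS). Output is expressed relative to fluorescein.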

[3] = qHTS assay to test for compound auto fluorescence at 590 nm (red) in HepG2 cell free culture (AID 720684)
Method in brief: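 Ex 540 / Em 590 nm read of compound in cell-free MEM (10% FBS). Rose Bengal sodium reference.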

[4] = qHTS assay to test for compound auto fluorescence at 460 nm (blue) in HepG2 cell free culture (AID 720685)
Method in brief: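 Cell-free plates of MEM plus 10% FBS received 23 nL compound or DMSO vehicle; blue-channel (405/460 nm) intensity scored against triamterene as reference fluorophore.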

[5] = qHTS assay to test for compound auto fluorescence at 535 nm (green) in HepG2 cell free culture (AID 720686)
[6] = qHTS assay to test for compound auto fluorescence at 460 nm (blue) in HepG2 cells (AID 720687)
Method in brief: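 Cells (2,000/well in MEM with 10% FBS) attached overnight at 37 C, then were exposed to compound or DMSO for 1 hr at 37 C, 5% CO2. Fluorescence read at Ex/Em 405/460 nm, expressed as triamterene-equivalent signal.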

[7] = target: Glucocorticoid receptor (Homo sapiens) (UniProt P04150); assay: qHTS assay to identify small molecule agonists of the glucocorticoid receptor (GR) signaling pathway (AID 720691; active = well fitted activation curve with a large enough effect in the signal ratio in the repeat runs, not every such curve was filed as active; the % refers to the signal ratio)
Chain of Glucocorticoid receptor (Homo sapiens) (P04150 whole entry, looked up): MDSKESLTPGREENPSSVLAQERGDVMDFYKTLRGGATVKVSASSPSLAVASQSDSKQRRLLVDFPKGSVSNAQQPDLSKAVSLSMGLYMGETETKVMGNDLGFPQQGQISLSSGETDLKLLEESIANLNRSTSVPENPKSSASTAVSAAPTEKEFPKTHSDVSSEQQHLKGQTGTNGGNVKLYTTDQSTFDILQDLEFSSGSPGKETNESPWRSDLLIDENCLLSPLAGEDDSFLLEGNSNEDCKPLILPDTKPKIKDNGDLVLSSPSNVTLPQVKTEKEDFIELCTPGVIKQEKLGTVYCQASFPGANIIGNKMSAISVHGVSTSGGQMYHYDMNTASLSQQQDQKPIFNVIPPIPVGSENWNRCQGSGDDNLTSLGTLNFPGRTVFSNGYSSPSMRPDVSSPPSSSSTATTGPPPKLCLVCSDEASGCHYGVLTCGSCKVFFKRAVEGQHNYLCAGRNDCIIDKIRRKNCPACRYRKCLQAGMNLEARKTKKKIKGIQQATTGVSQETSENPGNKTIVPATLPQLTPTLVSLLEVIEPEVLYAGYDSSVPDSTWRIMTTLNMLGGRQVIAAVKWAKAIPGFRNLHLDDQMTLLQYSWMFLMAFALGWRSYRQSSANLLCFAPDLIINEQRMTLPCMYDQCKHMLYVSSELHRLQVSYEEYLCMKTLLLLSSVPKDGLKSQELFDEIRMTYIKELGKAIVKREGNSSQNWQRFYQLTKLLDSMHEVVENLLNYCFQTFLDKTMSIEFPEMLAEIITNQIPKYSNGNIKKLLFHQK
Method in brief: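 Agonist-mode qHTS in HeLa cells stably expressing a glucocorticoid-response-element beta-lactamase reporter. Fluorescence intensity read with FRET substrate (2 h, room temperature) after 18 h compound treatment at 37 C.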

[8] = target: Glucocorticoid receptor (Homo sapiens) (UniProt P04150); assay: qHTS assay to identify small molecule antagonists of the glucocorticoid receptor (GR) signaling pathway (AID 720692; active = well fitted inhibition curve with a large enough effect in the signal ratio in the repeat runs, not every such curve was filed as active; the % refers to the signal ratio)
Method in brief: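 Inhibition of dexamethasone-driven (5 nM final) beta-lactamase expression was measured in GRE-reporter HeLa cells over 18 h at 37C. Fluorescence was read after 2 h with the B/G FRET substrate at room temperature.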

[9] = qHTS assay to identify small molecule antagonists of the glucocorticoid receptor (GR) signaling pathway - cell viability counter screen (AID 720693); note: nearly all actives have a fitted effect of over 55% in size
[10] = qHTS assay for identifying genotoxic compounds that show differential cytotoxicity against isogenic chicken DT40 cell lines with known DNA damage response pathways - wild type cell line (AID 743012); note: nearly all actives have a fitted effect of over 60% in size
Method in brief: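 Viability by ATP luminescence (CellTiter-Glo, 30 min RT) after 40 h compound treatment at 37 C/5% CO2, using 300 parental DNA repair-proficient DT40 cells per well.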

[11] = qHTS assay for identifying genotoxic compounds that show differential cytotoxicity against isogenic chicken DT40 cell lines with known DNA damage response pathways - Rev3 mutant cell line (AID 743014); note: nearly all actives have a fitted effect of over 55% in size
[12] = qHTS assay for identifying genotoxic compounds that show differential cytotoxicity against isogenic chicken DT40 cell lines with known DNA damage response pathways - Rad54/Ku70 mutant cell line (AID 743015); note: nearly all actives have a fitted effect of over 60% in size
[13] = qHTS assay to identify small molecule antagonists of the androgen receptor (AR) signaling pathway - cell viability counter screen (AID 743033; note: nearly all actives have a fitted effect of over 45% in size)
[14] = qHTS assay to identify small molecule antagonists of the androgen receptor (AR) signaling pathway using the MDA cell line - cell viability counter screen (AID 743041; note: nearly all actives have a fitted effect of over 45% in size)
Method in brief: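 In this qHTS counter assay, fluorescence intensity after CellTiter-Fluor addition indicated viability of MDA-kb2 AR-luc cells given compounds and R1881 for 16 h at 37C.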

[15] = qHTS assay to test for compound auto fluorescence at 590 nm (red) in HEK293 cell free culture (AID 720683)
Method in brief: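 Tox21 10K library compounds were pinned into cell-free DMEM with 10% FBS and fluorescence was read at excitation 540 nm. Activity is expressed as Rose Bengal sodium equivalency.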

[16] = qHTS assay to identify small molecule antagonists of the thyroid receptor (TR) signaling pathway - cell viability counter screen (AID 743064); note: nearly all actives have a fitted effect of over 50% in size
Method in brief: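 GH3.TRE-Luc rat pituitary cells dosed after 4 hr plating, co-stimulated with T3 at 1 nM final, incubated 23.5 h at 37 C. Viability measured in the same wells by CellTiter-Fluor fluorescence after 30 min further at 37 C.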

[17] = qHTS assay to test for compound auto fluorescence at 460 nm (blue) in HEK293 cell free culture (AID 720681)
Method in brief: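 Test compounds were pinned into cell-free culture medium (DMEM with 10% FBS) and fluorescence was read directly at Ex/Em 405/460 nm. Signals were expressed as fluorescence equivalents of triamterene, with DMSO vehicle as control.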

[18] = target: Androgen receptor (Homo sapiens) (UniProt P10275); assay: qHTS assay to identify small molecule antagonists of the androgen receptor (AR) signaling pathway (AID 743035; active = well fitted inhibition curve with a large enough effect in the signal ratio in the repeat runs, not every such curve was filed as active; the % refers to the signal ratio)
Chain of Androgen receptor (Homo sapiens) (P10275 whole entry, looked up): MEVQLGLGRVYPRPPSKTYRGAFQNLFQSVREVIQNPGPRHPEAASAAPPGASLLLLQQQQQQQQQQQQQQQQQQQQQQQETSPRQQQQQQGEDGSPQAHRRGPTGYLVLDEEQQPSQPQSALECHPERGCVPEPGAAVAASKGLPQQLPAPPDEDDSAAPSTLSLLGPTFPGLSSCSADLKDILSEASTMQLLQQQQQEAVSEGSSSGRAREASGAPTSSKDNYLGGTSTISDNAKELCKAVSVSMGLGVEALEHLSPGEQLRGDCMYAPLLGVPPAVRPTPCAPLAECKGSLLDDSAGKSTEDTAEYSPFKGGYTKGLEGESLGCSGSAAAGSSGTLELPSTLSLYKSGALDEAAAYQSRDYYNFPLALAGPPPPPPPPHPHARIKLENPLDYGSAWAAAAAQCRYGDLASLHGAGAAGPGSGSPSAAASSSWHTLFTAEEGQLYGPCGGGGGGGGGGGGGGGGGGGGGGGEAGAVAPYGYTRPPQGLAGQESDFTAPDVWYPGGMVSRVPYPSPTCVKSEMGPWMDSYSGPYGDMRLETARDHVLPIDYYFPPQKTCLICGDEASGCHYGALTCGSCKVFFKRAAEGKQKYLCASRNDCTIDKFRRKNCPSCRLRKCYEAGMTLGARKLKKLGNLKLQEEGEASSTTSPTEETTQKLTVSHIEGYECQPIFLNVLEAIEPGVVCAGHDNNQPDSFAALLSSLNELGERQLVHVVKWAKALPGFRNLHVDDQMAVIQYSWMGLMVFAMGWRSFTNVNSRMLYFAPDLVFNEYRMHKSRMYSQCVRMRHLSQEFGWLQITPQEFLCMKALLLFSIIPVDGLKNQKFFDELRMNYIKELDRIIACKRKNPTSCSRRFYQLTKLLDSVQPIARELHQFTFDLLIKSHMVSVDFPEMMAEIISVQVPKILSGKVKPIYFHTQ
Method in brief: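 Antagonist mode: AR-bla HEK293 cells co-treated with test compounds and agonist R1881 for 16 h at 37C, 5% CO2. Beta-lactamase activity read as FRET fluorescence after 2 h room-temperature substrate loading.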

[19] = target: Androgen receptor (Homo sapiens) (UniProt P10275); assay: qHTS assay to identify small molecule agonists of the androgen receptor (AR) signaling pathway using the MDA cell line (AID 743040; note: nearly all actives have a fitted effect of over 20% in size)
Method in brief: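 Cell-based luciferase reporter: MDA-kb2, MMTV promoter (AR + GR response elements). 16 h compound exposure at 37C; ONE-Glo, 30 min RT, luminescence.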

[20] = target: Androgen receptor (Homo sapiens) (UniProt P10275); assay: qHTS assay to identify small molecule antagonists of the androgen receptor (AR) signaling pathway using the MDA cell line (AID 743042; note: nearly all actives have a fitted effect of over 55% in size)
Method in brief: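 MDA-kb2 cells (human breast carcinoma, stably carrying an MMTV-luciferase reporter responsive to AR and GR) were plated at 3,000 cells/well and preincubated 5 hr at 37C, then given compound plus R1881 agonist for 16 h. ONE-Glo luminescence was read.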
% is set by controls: 0 for no effect and ±100 for the full control effect.

CN(C)CCN(C)CCN(C)C
inactive: outcome [1] | outcome [2] | outcome [3] | outcome [4] | outcome [5] | outcome [6] | Potency [7] | Potency [8] | outcome [9] | Potency [10] | Potency [11] | Potency [12] | outcome [13] | Potency [14]

FB(F)F
inactive: outcome [1] | outcome [2] | outcome [15] | outcome [3] | outcome [4] | outcome [5] | outcome [6] | Potency [7] | Potency [8] | outcome [9] | Potency [10] | Potency [11] | Potency [12] | outcome [13] | Potency [14] | Potency [16]

CCCCCC(C)N (stereo unspecified)
inactive: outcome [17] | outcome [2] | outcome [15] | outcome [3] | outcome [4] | outcome [5] | outcome [6] | Potency [7] | Potency [8] | outcome [9] | Potency [10] | Potency [12] | outcome [13] | Potency [18] | Potency [19] | Potency [14] | outcome [20] | Potency [16]

COc1cc(C(=O)OC(COCCC(C)C)CN2CCOCC2)cc(OC)c1OC (stereo unspecified)
inactive: outcome [1] | outcome [2] | outcome [15] | outcome [3] | outcome [4] | outcome [5] | outcome [6] | Potency [7] | Potency [8] | outcome [9] | Potency [11] | Potency [14] | Potency [16]

O=C(c1ccccc1O)c1ccccc1O
inactive: outcome [1] | outcome [2] | outcome [15] | outcome [3] | outcome [4] | outcome [5] | outcome [6] | Potency [8] | outcome [9] | Potency [10] | outcome [13] | Potency [19] | Potency [14]

COc1cccc(OC)c1C(=O)N[C@@H]1C(=O)N2[C@@H]1SC(C)(C)[C@@H]2C(=O)O
inactive: outcome [1] | outcome [2] | outcome [15] | outcome [3] | outcome [4] | outcome [5] | outcome [6] | Potency [7] | Potency [8] | outcome [9] | Potency [10] | Potency [11] | Potency [12] | Potency [14]

CC(C)(C)c1ccc(-c2ccc(C(C)(C)C)cc2)cc1
inactive: outcome [1] | outcome [2] | outcome [15] | outcome [3] | outcome [4] | outcome [5] | outcome [6] | Potency [7] | Potency [8] | outcome [9] | Potency [12] | Potency [18] | Potency [19] | outcome [20] | Potency [16]

C[N+]12CCC(CC1)C(OC(=O)C(O)(c1ccccc1)c1ccccc1)C2 (stereo unspecified)
inactive: fluorescence, % of fluorescein [1] 0.041% [at 18.6 µM] | activity change [2] 0.0169% [at 18.6 µM] | fluorescence, % of fluorescent control [15] 0.0635% [at 18.6 µM] | fluorescence, % of Rose Bengal [3] 0.213% [at 18.6 µM] | fluorescence, % of fluorescent control [4] -0.0875% [at 18.6 µM] | fluorescence, % of fluorescein control [5] -0.0194% [at 18.6 µM] | fluorescence, % of fluorescent control [6] 0.0552% [at 18.6 µM] | outcome [9] | Potency [10] | Potency [12] | outcome [13] | Potency [14] | Potency [16]
